Reference: PubChem BioAssay (Tox21)
Records with an inconclusive call do not appear. Active and inactive are the calls of the source. Unless noted, calls follow the shape of the dose curve; as a rule, active = well fitted curve in the direction sought with a large enough effect in the repeat runs; inconclusive = weak or mixed curves; inactive = no such curve, though single readings can be large; an effect the other way counts as inactive or inconclusive.

How the values were obtained:
[1] = qHTS assay to identify small molecule agonists of the hypoxia (HIF-1) signaling pathway - cell viability counter screen (AID 1224844; calls by dose curve; also: nearly all actives have a fitted effect of over 50% in size)
In short: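 HRE-bla ME-180 cells in medium with 0.5% dialyzed FBS were preincubated 5 hrs at 37C, exposed to compounds for 17 hrs, then viability was read as CellTiter-Glo luminescence after 30 min at room temperature, in the reporter wells.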

[2] = qHTS assay to identify small molecule agonists of H2AX - cell viability counter screen (AID 1224847; calls by dose curve; also: top concentration of the series differs between compounds; nearly all actives have a fitted effect of over 30% in size)
In short: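 Quantitative HTS viability measurement: CHO-K1 wild-type cells in serum (10% FBS) medium, short 3 hr drug exposure at 37C with 0.76% DMSO, CellTiter-Glo luminescent detection.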

[3] = qHTS assay to identify small molecule antagonists of the estrogen related receptor (ERR) signaling pathway from Tox21 library (AID 1224848); also: nearly all actives have a fitted effect of over 50% in size
In short: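 ERR reporter cell line (from NTP) seeded 2,000 cells/well, rested 6 h at 37 C/5% CO2, then pin-dosed with compounds in DMSO. After 18 h at 37 C, ONE-Glo added; luminescence read after 30 min at room temperature.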

[4] = qHTS assay to identify small molecule agonists of the estrogen related receptor (ERR) signaling pathway from Tox21 library (AID 1224849; calls by dose curve; also: nearly all actives have a fitted effect of over 15% in size); settings: ERR reporter cell line, ONE-Glo luciferase, 18 h; at 92.4 µM (top of the series) unless noted
In short: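 ERR reporter cell line (NTP) seeded, rested 6 h at 37 C/5% CO2, then pinned with Tox21 compounds in DMSO. After 18 h at 37 C, ONE-Glo luciferase luminescence was read following 30 min at room temperature.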

[5] = qHTS RealTime-Glo MT Cell Viability Assay in HepG2 cells - 24 hour (AID 1224867); also: nearly all actives have a fitted effect of over 50% in size
In short: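 Compound treatment began 5 h after plating HepG2 cells (600/well) with NanoLuc luciferase and prosubstrate. Plates stayed at 37 C for 40 h; luminescence was captured at six time points, 0 h through 40 h.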

[6] = qHTS RealTime-Glo MT Cell Viability Assay in HEK293 cells - 32 hour (AID 1224868); also: top concentration of the series differs between compounds; nearly all actives have a fitted effect of over 50% in size
In short: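 Quantitative high-throughput screen of the Tox21 10K library in HEK293: cells and RealTime-Glo reagents plated together, compound added at 5 h, luminescence monitored through 40 h at 37 C.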

[7] = A CellTox Green Cytotoxicity Assay to monitor cytotoxicity in HEK293 cells - 0 hour (AID 1224869); also: nearly all actives have a fitted effect of over 50% in size
In short: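 HEK293 cells premixed with CellTox Green dye were seeded at 600 cells/well and left 5 h at 37 C/5% CO2 before pin transfer of 23 nL compound in DMSO. Fluorescence from dye bound to dead-cell DNA was read during 40 h treatment.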

[8] = qHTS assay to identify small molecule agonists of H2AX (AID 1224845; active = well fitted activation curve with a large enough effect in the signal ratio in the repeat runs, not every such curve was filed as active; the % refers to the signal ratio)
In short: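 Wild-type CHO-K1 cells, plated overnight, exposed 3hr at 37C to 15 concentrations (0.76% DMSO final). Lysed, then HTRF anti-pH2AX (S139) cryptate and anti-H2AX-d2 antibodies, 24 hr room temperature; 665/620 nm emission read.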

[9] = qHTS assay to identify small molecule agonists of the hypoxia (HIF-1) signaling pathway (AID 1224846; active = well fitted activation curve with a large enough effect in the signal ratio in the repeat runs, not every such curve was filed as active; the % refers to the signal ratio)
In short: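 HRE-bla ME-180 cells (beta-lactamase reporter under hypoxia response element) were plated at 2,000 cells/well in medium with 0.5% dialyzed FBS, rested 5 hrs, then given compounds in DMSO for 17 hrs at 37C, 5% CO2. Reporter induction was read with CCF4-AM FRET substrate.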
% is scaled to controls: 0 for no effect and ±100 for the full control effect.

NC(CO)C(=O)NNCc1ccc(O)c(O)c1O (configuration not stated)
inactive: outcome [1] | Potency [2] | Potency [3] | activity change, positive = activation [4] 1.5% [at 42.5 µM] | outcome [5] | Potency [6] | outcome [7]

Nc1ccc(S(=O)(=O)Nc2ccc(Cl)nn2)cc1
inactive: outcome [1] | outcome [8] | Potency [2] | Potency [3] | activity change, positive = activation [4] 4.62% [at 42.5 µM] | outcome [5] | outcome [7]

O=S(=O)(O)c1cc(O)c2ccc(Nc3ccccc3)cc2c1
inactive: outcome [1] | outcome [9] | Potency [2] | outcome [5] | Potency [6] | outcome [7]

COc1cc(NS(=O)(=O)c2ccc(N)cc2)nc(OC)n1
inactive: outcome [1] | outcome [8] | Potency [2] | Potency [3] | outcome [5] | Potency [6] | outcome [7]

CC(C)C[C@H](NC(=O)CNC(=O)[C@H](Cc1ccc(O)cc1)NC(=O)[C@H](CO)NC(=O)[C@H](Cc1c[nH]c2ccccc12)NC(=O)[C@H](Cc1cnc[nH]1)NC(=O)[C@@H]1CCC(=O)N1)C(=O)N[C@@H](CCCN=C(N)N)C(=O)N1CCC[C@H]1C(=O)NCC(N)=O (stereo in doubt)
inactive: outcome [1] | outcome [8] | Potency [2] | outcome [5] | Potency [6] | outcome [7]

CCCCN
inactive: outcome [1] | outcome [8] | outcome [9] | Potency [2] | Potency [3] | activity change, positive = activation [4] 3.11% [at 42.5 µM] | outcome [5] | Potency [6] | outcome [7]

CC1=CCC(C(C)C)=CC1
inactive: outcome [1] | outcome [8] | outcome [9] | Potency [2] | outcome [5] | Potency [6] | outcome [7]

O=C(c1ccc(O)cc1)c1ccc(O)c(O)c1O
inactive: outcome [1] | outcome [9] | Potency [2] | activity change, positive = activation [4] -5.51% | outcome [5] | Potency [6] | outcome [7]

Cc1cc(Cl)c(C)cc1Cl
inactive: outcome [1] | outcome [8] | outcome [9] | Potency [2] | Potency [3] | activity change, positive = activation [4] -5.35% | outcome [5] | Potency [6] | outcome [7]

CC(CC=O)CCCC(C)(C)O (configuration not stated)
inactive: outcome [1] | outcome [8] | outcome [9] | Potency [2] | Potency [3] | outcome [5] | Potency [6] | outcome [7]

N#Cc1ccc(C(=O)O)cc1
inactive: outcome [1] | outcome [8] | outcome [9] | Potency [2] | Potency [3] | activity change, positive = activation [4] 1.83% | outcome [5] | outcome [7]

CC[C@H](C)C(=O)O[C@H]1C[C@H](O)C=C2C=C[C@H](C)[C@H](CC[C@@H](O)C[C@@H](O)CC(=O)O)[C@H]21
inactive: outcome [8] | outcome [9] | Potency [2] | outcome [5] | outcome [7]

COc1ccc(S(=O)(=O)N2c3ccc(Cl)cc3[C@@](O)(c3ccccc3Cl)[C@H]2C(=O)N2CCC[C@@H]2C(N)=O)cc1OC
inactive: outcome [1] | outcome [8] | outcome [9] | Potency [2] | outcome [5] | outcome [7]

CC(C)CCCCOC(=O)c1ccccc1C(=O)OCCCCC(C)C
inactive: outcome [1] | outcome [8] | outcome [9] | Potency [2] | activity change, positive = activation [4] -6.44% | outcome [5] | Potency [6] | outcome [7]

CCOCCOCCOCC
inactive: outcome [1] | outcome [8] | outcome [5] | Potency [6] | outcome [7]

FC(F)(F)c1ccccc1-n1ccnc1
inactive: outcome [1] | outcome [8] | Potency [2] | outcome [5] | Potency [6] | outcome [7]

NCCS
inactive: outcome [1] | outcome [8] | Potency [2] | Potency [3] | activity change, positive = activation [4] -2.88% [at 42.5 µM] | outcome [5] | Potency [6] | outcome [7]

C#CC(C)N(C)C(=O)Nc1ccc(Cl)cc1 (configuration not stated)
inactive: outcome [1] | outcome [8] | Potency [2] | Potency [3] | activity change, positive = activation [4] 5.26% | outcome [5] | outcome [7]

CCC(C=O)CC
inactive: outcome [1] | outcome [8] | outcome [9] | Potency [2] | Potency [3] | activity change, positive = activation [4] 2.68% | Potency [6] | outcome [7]

C=CC(OCC)OCC
inactive: outcome [1] | outcome [8] | outcome [9] | Potency [2] | outcome [5] | outcome [7]

Nc1ccc2cc(S(=O)(=O)O)cc(O)c2c1
inactive: outcome [1] | outcome [9] | Potency [2] | Potency [3] | activity change, positive = activation [4] 1.3% | Potency [6] | outcome [7]
